Results as given in the antibiotic and cytotoxicity screens of Wong et al. (2023).
Out of some 39,000 compounds screened, about 3,300 (8.5%) were called active. The entries come from a sample that favours actives as a whole.

test system: HepG2; assay: cytotoxicity call (relative viability < 0.9); details: 10 µM

Compound | cytotoxicity call
Cc1cccnc1[C@H](c1ccc(F)cc1)N(C)C(=O)C1CCN(CCOc2ccc(Cl)cc2Cl)CC1 | inactive
O=C(C[C@@H]1CC[C@@H]2[C@H](COC[C@H](O)CN2S(=O)(=O)c2ccc(Cl)cc2)O1)N[C@@H]1CCN(Cc2ccccc2)C1 | active
Cc1ccc(S(=O)(=O)N(C)C[C@H]2Oc3ccc(NC(=O)Nc4ccc(C(F)(F)F)cc4)cc3C(=O)N([C@H](C)CO)C[C@H]2C)cc1 | active
COC(=O)C1=C(C)NC(C)=C(C(=O)OCCN(C)Cc2ccccc2)C1c1cccc([N+](=O)[O-])c1.Cl (centres undefined) | inactive
C[C@H](CO)N1C[C@H](C)[C@H](CN(C)S(=O)(=O)c2ccc(Cl)cc2)OCCCC[C@H](C)Oc2ccc(NC(=O)Nc3ccc(C(F)(F)F)cc3)cc2C1=O | active
Cc1ccc(S(=O)(=O)Nc2ccc3c(c2)CC(=O)N([C@@H](C)CO)C[C@@H](C)[C@@H](CN(C)Cc2ccncc2)O3)cc1 | inactive
C[C@H]1O[C@@H](OC[C@H]2O[C@@H](O[C@H]3CC[C@]4(C)[C@H]5CCC6=C(CC[C@@]7(C(=O)O[C@@H]8O[C@H](CO)[C@@H](O)[C@H](O)[C@H]8O[C@@H]8O[C@H](CO)[C@@H](O)[C@H](O)[C@H]8O)CCC(C)(C)C[C@@H]67)[C@]5(C)CC[C@H]4C3(C)C)[C@H](O)[C@@H](O)[C@@H]2O)[C@H](O)[C@@H](O)[C@@H]1O | inactive
C[C@@H]1CN([C@H](C)CO)C(=O)c2cc(NC(=O)C3CC3)ccc2O[C@@H]1CN(C)C(=O)Nc1ccc2c(c1)OCO2 | inactive
CC(C)NC(=O)N(C)C[C@H]1OCc2cn(nn2)CCCC(=O)N([C@@H](C)CO)C[C@@H]1C | inactive
C[C@@H]1CCCCO[C@@H](CN(C)Cc2ccc(Cl)c(Cl)c2)[C@@H](C)CN([C@H](C)CO)C(=O)c2cc(NC(=O)Nc3ccc(F)cc3)ccc2O1 | inactive
Cc1ccc(S(=O)(=O)Nc2ccc3c(c2)C(=O)N([C@H](C)CO)C[C@H](C)[C@H](CN(C)S(=O)(=O)c2ccc(Cl)cc2)OCCCC[C@H](C)O3)cc1 | inactive
C[C@H](CO)N1C[C@H](C)[C@@H](CN(C)Cc2ccccn2)Oc2ncc(C#Cc3cccc(F)c3)cc2C1=O | inactive
Cc1ccc(S(=O)(=O)Nc2ccc3c(c2)C(=O)N([C@@H](C)CO)C[C@H](C)[C@@H](CN(C)S(=O)(=O)c2ccc(Cl)cc2)OCCCC[C@@H](C)O3)cc1 | inactive
COc1cccc(NC(=O)N(C)C[C@H]2Oc3cc(C#Cc4ccncc4)ccc3S(=O)(=O)N([C@@H](C)CO)C[C@H]2C)c1 | active
C[C@H](CO)N1C[C@H](C)[C@H](CN(C)C(=O)Nc2ccc3c(c2)OCO3)Oc2ccc(NS(C)(=O)=O)cc2CC1=O | inactive
C[C@@H]1CN([C@H](C)CO)C(=O)c2cccc(NC(=O)Nc3ccccc3)c2O[C@H]1CN(C)C(=O)Nc1ccc(C(F)(F)F)cc1 | inactive
COCC(=O)N1C[C@H](C)[C@H](OC)CN(C)C(=O)c2cc(NC(=O)c3ccc(F)cc3)ccc2OC[C@@H]1C | inactive
COc1ccc(NC(=O)Nc2ccc3c(c2)C(=O)N([C@H](C)CO)C[C@H](C)[C@@H](CN(C)Cc2ccc(Oc4ccccc4)cc2)O3)cc1 | active
C[C@@H]1CCCCO[C@@H](CN(C)C(=O)CCC(F)(F)F)[C@@H](C)CN([C@H](C)CO)C(=O)c2cc(NC(=O)Nc3ccc(F)cc3)ccc2O1 | inactive
Cc1ccc(S(=O)(=O)N(C)C[C@@H]2OCCCC[C@@H](C)Oc3ccc(NS(=O)(=O)c4ccc(Cl)cc4)cc3C(=O)N([C@H](C)CO)C[C@@H]2C)cc1 | inactive
C[C@@H]1CN([C@H](C)CO)C(=O)c2cc(NC(=O)C3CC3)ccc2O[C@H]1CN(C)S(=O)(=O)c1cn(C)cn1 | inactive
CC(C)(O)CC(=O)NCCn1ccc2ncnc(Nc3ccc(Oc4cccc(C(F)(F)F)c4)c(Cl)c3)c21 | inactive
C[C@H]1CN([C@@H](C)CO)S(=O)(=O)c2ccc(-c3cncnc3)cc2O[C@H]1CN(C)C(=O)Cc1ccccc1 | inactive
CC(C)CC#Cc1ccc2c(c1)O[C@H](CN(C)C(=O)Cc1ccccn1)[C@@H](C)CN([C@@H](C)CO)S2(=O)=O | inactive
C[C@H](CO)N1C[C@H](C)[C@@H](CN(C)C(=O)Nc2cccc3ccccc23)OCCCC[C@H](C)Oc2ccc(NC(=O)Nc3ccc4c(c3)OCO4)cc2C1=O | inactive

Compound | cytotoxicity call
C[C@H]1CN([C@@H](C)CO)C(=O)Cc2cc(NS(=O)(=O)c3ccccc3)ccc2O[C@H]1CN(C)S(=O)(=O)c1ccc(F)cc1 | inactive
C[C@@H]1CN([C@H](C)CO)C(=O)c2cc(C3=CCCC3)cnc2O[C@H]1CN(C)S(=O)(=O)c1cn(C)cn1 | inactive
C[C@H](CO)N1C[C@H](C)[C@@H](CN(C)Cc2ccc(Cl)c(Cl)c2)Oc2ccc(NC(=O)Cc3cn(C)c4ccccc34)cc2C1=O | inactive
C[C@@H]1CN([C@H](C)CO)C(=O)c2cccc(NC(=O)Nc3ccc(C(F)(F)F)cc3)c2O[C@@H]1CN(C)C(=O)Nc1ccc(F)cc1 | inactive
COc1cccc(C#Cc2ccc3c(c2)O[C@H](CN(C)C(C)=O)[C@@H](C)CN([C@H](C)CO)S3(=O)=O)c1 | inactive
O=C(C[C@H]1C=C[C@H](NC(=O)c2cccnc2)[C@@H](CO)O1)NCCN1CCCCC1 | active
C[C@@H]1CCCCO[C@H](CN(C)C(=O)c2ccccc2)[C@@H](C)CN([C@H](C)CO)C(=O)c2cc(NS(=O)(=O)c3ccc(Cl)cc3)ccc2O1 | inactive
Cc1ccc(S(=O)(=O)Nc2ccc3c(c2)C(=O)N([C@@H](C)CO)C[C@@H](C)[C@H](CN(C)CC2CCCCC2)OCCCC[C@@H](C)O3)cc1 | inactive
CC(C)(O)C#Cc1cccc(-c2nc(C(=O)NCCCN3CCOCC3)cc3c2[C@@H](CCO)N(S(=O)C(C)(C)C)C3)c1 (some centres undefined) | inactive
C[C@@H]1CCCCO[C@H](CN(C)C(=O)Nc2ccc(F)cc2)[C@@H](C)CN([C@@H](C)CO)C(=O)c2cc(NC(=O)Nc3ccc(C(F)(F)F)cc3)ccc2O1 | inactive
Cc1noc(C)c1S(=O)(=O)Nc1ccc2c(c1)C(=O)N([C@H](C)CO)C[C@@H](C)[C@H](CN(C)CC1CC1)O2 | inactive
O=C(C[C@@H]1C[C@@H]2c3cc(NC(=O)c4ccc5c(c4)OCO5)ccc3O[C@@H]2[C@H](CO)O1)NCCN1CCCCC1 | inactive
NCCN1CCOCC1 | inactive
O=C(O)C[C@@H]1C(=O)O[C@H]2[C@@H](OC(=O)c3cc(O)c(O)c(O)c3)[C@H](OC(=O)c3cc(O)c(O)c4c3[C@H]1[C@H](O)C(=O)O4)[C@H](OC(=O)c1cc(O)c(O)c(O)c1)O[C@@H]2COC(=O)c1cc(O)c(O)c(O)c1 | active
COc1ccc(S(=O)(=O)N(C)C[C@H]2OCCCC[C@H](C)Oc3ccc(NC(=O)NC4CCCCC4)cc3C(=O)N([C@@H](C)CO)C[C@H]2C)cc1 | inactive
C[C@@H]1CCCCO[C@H](CN(C)S(=O)(=O)c2ccc(Cl)cc2)[C@@H](C)CN([C@@H](C)CO)C(=O)c2cc(NC(=O)c3ccncc3)ccc2O1 | active
C[C@@H]1CCCCO[C@H](CN(C)S(=O)(=O)c2ccccc2)[C@@H](C)CN([C@@H](C)CO)C(=O)c2cc(NC(=O)Nc3ccc(F)cc3)ccc2O1 | inactive
Cc1noc(C)c1S(=O)(=O)N(C)C[C@@H]1OCCCC[C@H](C)Oc2ccc(NC(=O)Nc3ccccc3)cc2C(=O)N([C@@H](C)CO)C[C@H]1C | inactive
C[C@@H]1CN([C@H](C)CO)C(=O)c2cc(NC(=O)CCC(F)(F)F)ccc2O[C@@H]1CN(C)Cc1ccc(-c2ccccc2)cc1 | inactive
C[C@@H]1CN([C@@H](C)CO)C(=O)c2cc(NS(=O)(=O)c3ccccc3)ccc2O[C@@H]1CN(C)Cc1ccc(-c2ccccc2)cc1 | active
CC(C)CN1C(=O)[C@@]2(c3ccc([N+](=O)[O-])cc3)CC(=O)N(CC34CC5CC(CC(C5)C3)C4)[C@@H]2c2ccc(CO)cc21 | inactive
C[C@@H]1CN([C@@H](C)CO)C(=O)c2cccc(NS(=O)(=O)c3cccs3)c2O[C@H]1CN(C)S(=O)(=O)c1ccccc1 | inactive
Clc1ccc(CSC(Cn2ccnc2)c2ccc(Cl)cc2Cl)cc1.O=[N+]([O-])O (centres undefined) | active
Cn1cnc(S(=O)(=O)N[C@@H]2C=C[C@H](CC(=O)NCC3CC3)O[C@H]2CO)c1 | inactive
COc1ccc2c3c([nH]c2c1)[C@H](CO)N(C[C@]13CCN(CC1)CC1CCCCC1)C(=O)Nc1c(noc1C)C | inactive

Compound | cytotoxicity call
O=C(C[C@H]1C[C@@H]2c3cc(NC(=O)NC4CCCC4)ccc3O[C@@H]2[C@@H](CO)O1)NCCN1CCCCC1 | inactive
C[C@@H]1CN([C@@H](C)CO)C(=O)Cc2cc(NC(=O)Cc3ccccc3)ccc2O[C@@H]1CN(C)S(=O)(=O)c1ccccc1 | inactive
COc1ccc([C@@H]([C@H](Cc2ccccc2)OC(C)=O)N2C[C@H](CC(=O)N(C)C)[C@@H]3[C@H]([C@@H]2Cc2ccccc2)N(C)O[C@H]3c2ccccc2)cc1 | inactive
C[C@H](CO)N1C[C@H](C)[C@@H](CN(C)Cc2ccncc2)Oc2ccc(NC(=O)Nc3ccc(C(F)(F)F)cc3)cc2CC1=O | active
O=C(NC[C@@H](O)CO)[C@]1(CCS(=O)(=O)c2ccccc2)N=C(c2ccc(OCCCO)cc2)O[C@@H]1c1ccccc1 | inactive
O=C1CN(S(=O)(=O)Cc2ccccc2)C[C@@H]2[C@H](c3ccc(C#Cc4ccc(F)cc4)cc3)[C@H](CO)N12 | inactive
C[C@@H]1CCCCO[C@@H](CN(C)C(=O)Nc2ccc(F)cc2)[C@@H](C)CN([C@H](C)CO)C(=O)c2cc(NC(=O)c3ccncc3)ccc2O1 | inactive
C[C@H](CO)N1C[C@H](C)[C@H](CN(C)Cc2ccc(-c3ccccc3)cc2)Oc2ccc(NS(=O)(=O)c3ccc(F)cc3)cc2CC1=O | active
C[C@@H]1CN([C@@H](C)CO)C(=O)c2cc(NC(=O)Nc3cccc4ccccc34)ccc2O[C@@H](C)CCCCO[C@@H]1CN(C)Cc1ccccc1 | active
C[C@@H]1CCCCO[C@@H](CN(C)S(=O)(=O)c2ccc(Cl)cc2)[C@H](C)CN([C@@H](C)CO)C(=O)c2cc(NC(=O)c3ccncc3)ccc2O1 | inactive
C[C@@H]1CN([C@H](C)CO)C(=O)c2cccc(NS(=O)(=O)c3cn(C)cn3)c2O[C@H]1CN(C)Cc1ccc(C(=O)O)cc1 | inactive
C[C@@H]1CCCCO[C@@H](CN(C)Cc2ccc(C(=O)O)cc2)[C@@H](C)CN([C@@H](C)CO)C(=O)c2cc(NS(=O)(=O)c3ccc(F)cc3)ccc2O1 | inactive
COc1ccc(CN(C)C[C@H]2Oc3ccc(NS(C)(=O)=O)cc3CC(=O)N([C@H](C)CO)C[C@@H]2C)cc1 | inactive
O=c1ncc(F)c[nH]1 | inactive
Cc1noc(C)c1S(=O)(=O)Nc1cccc2c1O[C@@H](CN(C)CC1CC1)[C@@H](C)CN([C@H](C)CO)C2=O | inactive
COc1cccc(S(=O)(=O)Nc2ccc3c(c2)[C@H]2C[C@H](CC(=O)N4CCCCC4)O[C@@H](CO)[C@H]2O3)c1 | inactive
CS(=O)(=O)CCNCc1nc(-c2ccc3ncnc(Nc4ccc(OCc5cccc(F)c5)c(Cl)c4)c3c2)cs1 | inactive
COc1ccc(C#Cc2cnc3c(c2)C(=O)N([C@H](C)CO)C[C@H](C)[C@H](CN(C)S(=O)(=O)c2ccc(C)cc2)O3)cc1OC | inactive
CC=Cc1ccc2n(c1=O)C[C@@H]1[C@@H](CO)[C@H](C(=O)NCCc3cn(C)cn3)[C@H]2N1C(=O)C1CC1 | inactive
CCC/C=C1\OC(=O)c2ccccc21 | inactive
COc1ccc(CN(C)C[C@@H]2Oc3ccc(NC(=O)Nc4cccc5ccccc45)cc3C(=O)N([C@H](C)CO)C[C@@H]2C)cc1 | inactive
CN(C)Cc1c(C(=O)N/N=C/c2ccncc2)nnn1-c1nonc1N | active
COc1ccc(CN(C)C[C@H]2OCCCC[C@H](C)Oc3ccc(NC(=O)C4CCCCC4)cc3C(=O)N([C@@H](C)CO)C[C@H]2C)cc1 | inactive
C[C@@H]1CN([C@@H](C)CO)C(=O)c2cc(NC(=O)CCCN(C)C)ccc2O[C@H]1CN(C)Cc1ccccc1 | inactive
